In PubChem BioAssay AID1471 (National Center for Advancing Translational Sciences (NCATS), 2008):
“And” between values parts separate entries of the source, which are not always exact repeats. Equal entries are not always repeated. The campaign covered roughly 230,000 compounds. About 310 (0.13%) were called active. A call without a number means that no potency is given here. Inconclusive results (about 2%) are left out. This is one part of a sample in which actives are shown more often than they occur. A number with no mark means an inactive call. Calls come from the whole dose curve; as a rule, active = well fitted activation curve with a large enough effect; inconclusive = small, poorly fitted or top-dose-only effect; inactive = no such curve, though single readings can be large or run the other way.

Assay: qHTS Multiplex Assay to Identify Dual Action Probes in a Cell Model of Huntington: Cytoprotection (ATP); note: nearly all actives have a fitted effect of over 45% in size;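 for cytoprotection (ATP increase): toxic huntingtin expression switched on by the ecdysone agonist tebufenozide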
Details: PC12 HTT-Q103 induced, ATP luminescence, 40 h; series mostly up to 56.4 µM
Text: NIH Chemical Genomics Center [NCGC]
NIH Molecular Libraries Probe Production centers Network [MLPCN]
Assay Submitter (PI): Wei Zheng
Huntington's disease is a neurodegenerative disorder caused by a trinucleotide repeat expansion in Exon 1 of the Huntingtin gene. The CAG trinucleotide encodes glutamine and polyglutamine expansions cause cell death in selective areas of the brain. Huntington polyglutamine repeats have the tendency to form aggregates which are observable in later stages of the disease. The exact nature of the aggregates, whether toxic, protective, or insignificant, is unclear.
A stable PC12 cell line containing a gene fusion of Exon 1 of the Huntingtin gene linked to GFP under the control of the inducible ecdysone promoter were used as the cell-based model of Huntington Disease for high throughput screening. Exon 1 of the Huntingtin gene contained an expansion of 103 polyglutamines (Q103) which, when expressed, caused cell death and distinct, bright GFP aggregates. The amount of cell death and the size and intensity of GFP aggregates increased over time and induction level. The cell death were quantified with a measurement of ATP content in the cells. A maximal 40-50% of cell death was observed when the Huntington gene was induced in this cell line.
We optimized this assay in a homogeneous 1536 well format. A quantitative high throughput screen (qHTS) was conducted on the PC12 cells which were induced to express the toxic fusion construct. Small molecules which prevented cell death were identified by using a luminescent ATP quantification method (Perkin Elmer's ATPlite).
PC12 cells stably containing a construct with an ecdysone inducible promoter expressing GFP fused to the exon 1 of HTTQ103 (Huntington protein which containing a 103 ployglutamine expansion) were used.
NCGC Assay Protocol Summary:
Sequence, Parameter, Description
1, Reagent, 5 uL 1500 cells/well 1536 TC treated White clear bottom plate
2, Compound, 23 nL Tebufenozide inducer (100 nM final) to all columns
3, Compound, 23 nL 40 uM to 0.5 nM Libraries
5, Reagent, 5 ul ATPLite cell death assay reagent
6, Detector, 4 sec integration with a Viewlux Luminescent
Media consisted of phenol red free DMEM + 5% equine serum (Hyclone # SH30072.03 ), 5% supplemented Bovine Calf Serum (Hyclone # SH30074.03 ), 1x pen/strep, no G418
Control columns: 1 = DMSO, 2= 2 uM teb dilns (1:1), 4 = 100 nM Teb inducer. Sample columns received 100 nM Teb.
Potency is the fitted concentration of half-maximal effect.

Compound	Potency	cytoprotection (ATP increase)
CC(C)(O)[C@H]1[C@H]2OC(=O)[C@@H]1[C@]1(O)C[C@H]3O[C@]34C(=O)O[C@H]2[C@]14C	–	inactive
CC1=CC(=O)C2=C(C)C[C@H](O)[C@@H]3[C@@H](OC(=O)[C@H]3C)[C@H]12	–	inactive
CC(C)(O)/C=C\C(=O)[C@](C)(O)[C@H]1[C@H](O)C[C@]2(C)[C@@H]3CC=C4[C@@H](C=C(O)C(=O)C4(C)C)[C@]3(C)C(=O)C[C@@]12C	5.01 µM (active)	–
C[N+]1(C)C2CC(OC(=O)C(CO)c3ccccc3)CC1[C@@H]1O[C@H]21 (some centres undefined)	–	17.6% [at 1.9 µM] and 4.91% [at 1.9 µM]
